Values joined by “and” are separate entries in the source; they are usually repeats but may differ in a detail not shown here. Identical values can stand only once. Records with an inconclusive call do not appear. Where a structure was tested more than once in an assay, its records may differ in their call. Active and inactive are the calls of the source. Rule for the calls, unless noted: active = hit-call score of the fitted dose curve at least 0.9, where 1 is the maximum; inconclusive = response in the unintended direction; inactive = score below 0.9.
How the values were obtained:
[1] = ATG_M_19_TRANS: Attagene TRANS-FACTORIAL HepG2 Assay for M19 Transcription Factor (Internal Marker) (AID 2282974); details: HepG2 Attagene TRANS-FACTORIAL M19 internal marker reporter
Procedure, shortened: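 24 h chemical exposure of transiently transfected HepG2 (MRTU library). RNA → oligo(dT) RT → PCR → 6-FAM labelling → HpaI cut → CE fluorescence. Positive-direction fit vs DMSO baseline; background internal-marker readout.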

[2] = ATG_GAL4_TRANS: Attagene TRANS-FACTORIAL HepG2 Assay for GAL4 (Internal Marker) (AID 2282976); details: HepG2 Attagene TRANS GAL4 internal marker reporter
Procedure, shortened: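 Background-control readout: GAL4-UAS reporter transcript in transiently transfected HepG2 cells after 24 h compound exposure. Measured by RT-PCR, 6-FAM primer extension, HpaI digest and capillary electrophoresis; gain-of-signal fit versus DMSO.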

[3] = target: human Retinoid X Receptor beta (RXRb), RXRB (gene 6257) (UniProt P28702); assay: ATG_RXRb_TRANS: Attagene TRANS-FACTORIAL HepG2 Assay for human Retinoid X Receptor beta (RXRb) (AID 2283013)
Sequence of human Retinoid X Receptor beta (RXRb), RXRB (gene 6257) (P28702 whole entry, looked up, the tested form may be a part): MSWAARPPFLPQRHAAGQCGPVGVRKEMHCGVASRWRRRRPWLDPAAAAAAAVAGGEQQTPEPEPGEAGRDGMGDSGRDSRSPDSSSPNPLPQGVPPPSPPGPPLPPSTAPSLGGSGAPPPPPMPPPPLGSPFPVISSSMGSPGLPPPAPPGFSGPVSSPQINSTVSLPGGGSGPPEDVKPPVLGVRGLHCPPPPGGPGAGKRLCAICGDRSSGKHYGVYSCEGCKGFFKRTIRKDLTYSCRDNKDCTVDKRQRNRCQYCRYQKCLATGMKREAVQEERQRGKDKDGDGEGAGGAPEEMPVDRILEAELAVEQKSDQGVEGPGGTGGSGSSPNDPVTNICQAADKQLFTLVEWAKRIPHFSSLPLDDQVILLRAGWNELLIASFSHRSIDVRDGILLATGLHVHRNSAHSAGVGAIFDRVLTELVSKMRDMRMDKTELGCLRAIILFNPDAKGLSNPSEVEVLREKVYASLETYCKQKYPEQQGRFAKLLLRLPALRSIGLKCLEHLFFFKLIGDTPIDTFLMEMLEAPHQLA
Procedure, shortened: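 Chimeric receptor-Gal4 activity was assessed in transiently transfected human HepG2 cells after 24 h exposure. Transcripts from GAL4-UAS reporters were quantified by fluorescent RT-PCR and capillary electrophoresis, with DMSO as negative control and baseline.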

[4] = TOX21_p53_BLA_p2_viability: Viability Assessment in the Tox21 HCT-116 p53 Agonism Beta-lactamase Assay, Phase 2 (AID 2283591);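 note: actives lower the ATP signal meaning cytotoxicity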
Procedure, shortened: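 HCT-116 p53-bla cells (4000/well) rested 5 h at 37C, then received compounds in DMSO (217-fold dilution) for 16 h at 37C, 5% CO2. After the CCF4 read, CellTiter-Glo was added; ATP luminescence was read after 30 min at room temperature.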

[5] = TOX21_p53_BLA_p3_viability: Viability Assessment in the Tox21 HCT-116 p53 Agonism Beta-lactamase Assay, Phase 3 (AID 2283593);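 note: cells exposed to compound for 16 h before reading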
Procedure, shortened: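 HCT-116 cells (4000/well) rested 5 h at 37C, then got DMSO compounds by pin tool (217-fold dilution) for 16 h at 37C, 5% CO2. After the bla read, CellTiter-Glo was added and luminescence read at 30 min, room temperature.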

[6] = target: Cellular tumor antigen p53 (Homo sapiens) (UniProt P04637); assay: TOX21_p53_BLA_p3_ratio: Tox21 HCT-116 p53 Agonism Beta-lactamase Assay, Ratio, Phase 3 (AID 2283596)
Sequence of Cellular tumor antigen p53 (Homo sapiens) (P04637 whole entry, looked up): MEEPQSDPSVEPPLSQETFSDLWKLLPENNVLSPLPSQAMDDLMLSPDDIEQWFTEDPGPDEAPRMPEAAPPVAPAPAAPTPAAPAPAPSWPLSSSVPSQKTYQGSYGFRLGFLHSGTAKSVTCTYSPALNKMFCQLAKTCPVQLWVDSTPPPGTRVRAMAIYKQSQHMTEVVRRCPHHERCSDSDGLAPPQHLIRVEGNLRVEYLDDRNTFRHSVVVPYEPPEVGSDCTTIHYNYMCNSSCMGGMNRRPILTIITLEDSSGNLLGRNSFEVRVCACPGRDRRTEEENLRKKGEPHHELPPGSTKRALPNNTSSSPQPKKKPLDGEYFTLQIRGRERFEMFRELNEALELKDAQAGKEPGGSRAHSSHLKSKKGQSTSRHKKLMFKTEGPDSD
Procedure, shortened: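 Cells were seeded at 4000/well, rested 5 h at 37C, then dosed with DMSO compound solutions (217-fold dilution) for 16 h. CCF4-AM substrate was loaded for 2 h at room temperature, and the 460/530 nm emission ratio was fitted for gain of signal versus DMSO.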

[7] = TOX21_p53_BLA_p4_viability: Viability Assessment in the Tox21 HCT-116 p53 Agonism Beta-lactamase Assay, Phase 4 (AID 2283597);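 note: hits lower the luminescence signal meaning cytotoxicity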
Procedure, shortened: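 4000 HCT116 cells per well; 5 h attachment; compounds from DMSO, 217-fold dilution; 16 h at 37C. Then CCF4-AM, 2 h RT, followed by CellTiter-Glo, 30 min RT, luminescence. Decrease = cytotoxicity.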

[8] = TOX21_p53_BLA_p5_viability: Viability Assessment in the Tox21 HCT-116 p53 Agonism Beta-lactamase Assay, Phase 5 (AID 2283600)
Procedure, shortened: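 Decreased CellTiter-Glo luminescence denotes lost viability. Exposure: 16 h at 37C, 5% CO2, with compounds from DMSO stocks diluted 217-fold in wells of 4000 cells.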

[9] = target: Cellular tumor antigen p53 (Homo sapiens) (UniProt P04637); assay: TOX21_p53_BLA_p4_ratio: Tox21 HCT-116 p53 Agonism Beta-lactamase Assay, Ratio, Phase 4 (AID 2283601)
Procedure, shortened: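 HCT116 cells carrying an inducible beta-lactamase reporter were plated at 4000 cells/well, rested 5 h, then exposed to compounds in DMSO (217-fold dilution) for 16 h at 37C. CCF4-AM substrate was loaded 2 h at room temperature; 460/530 nm emission ratio scored gain-of-signal versus DMSO.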

[10] = ACEA_AR_agonist_AUC_viability: ACEA Biosciences xCELLigence Real-Time Cell Analysis on Androgen Receptor Agonism for Viability (AID 2283775);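 for AC50: viability read 80 hours after compound addition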
Procedure, shortened: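 22Rv1 cells; impedance growth kinetics; 8-pt 1:4 dilutions from 100 uM top final, ≤0.5% DMSO; n = 2; 80 h read; AUC viability, loss-of-signal vs DMSO.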

[11] = target: Oxysterols receptor LXR-beta (Homo sapiens) (UniProt P55055); assay: ATG_LXRb_TRANS: Attagene TRANS-FACTORIAL HepG2 Assay for human Liver X Receptor beta (LXRb) (AID 2282981); details: HepG2 Attagene TRANS GAL4-LXRb reporter, mRNA
Sequence of Oxysterols receptor LXR-beta (Homo sapiens) (P55055 whole entry, looked up, the tested form may be a part): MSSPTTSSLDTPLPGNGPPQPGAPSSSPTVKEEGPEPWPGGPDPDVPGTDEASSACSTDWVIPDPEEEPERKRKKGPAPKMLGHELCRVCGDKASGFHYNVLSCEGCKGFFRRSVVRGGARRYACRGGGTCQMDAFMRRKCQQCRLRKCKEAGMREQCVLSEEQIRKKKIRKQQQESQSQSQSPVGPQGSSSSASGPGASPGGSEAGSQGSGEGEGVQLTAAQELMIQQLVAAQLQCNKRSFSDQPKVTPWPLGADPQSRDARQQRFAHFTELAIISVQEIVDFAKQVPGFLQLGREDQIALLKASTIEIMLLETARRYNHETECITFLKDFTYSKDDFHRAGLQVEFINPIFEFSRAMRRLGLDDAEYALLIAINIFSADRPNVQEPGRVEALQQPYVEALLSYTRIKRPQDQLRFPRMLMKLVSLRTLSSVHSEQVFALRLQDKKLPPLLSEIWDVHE
Procedure, shortened: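 Measures induction of a Gal4-driven reporter transcript in HepG2 cells expressing an exogenous LXRb-Gal4 fusion. Cells are exposed to compound for 24 h before RNA isolation and RT-PCR with capillary electrophoresis detection.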

[12] = target: human Peroxisome Proliferator-activated Receptor alpha (PPARa), PPARA (gene 5465) (UniProt Q07869); assay: ATG_PPARa_TRANS: Attagene TRANS-FACTORIAL HepG2 Assay for human Peroxisome Proliferator-activated Receptor alpha (PPARa) (AID 2283001)
Sequence of human Peroxisome Proliferator-activated Receptor alpha (PPARa), PPARA (gene 5465) (Q07869 whole entry, looked up): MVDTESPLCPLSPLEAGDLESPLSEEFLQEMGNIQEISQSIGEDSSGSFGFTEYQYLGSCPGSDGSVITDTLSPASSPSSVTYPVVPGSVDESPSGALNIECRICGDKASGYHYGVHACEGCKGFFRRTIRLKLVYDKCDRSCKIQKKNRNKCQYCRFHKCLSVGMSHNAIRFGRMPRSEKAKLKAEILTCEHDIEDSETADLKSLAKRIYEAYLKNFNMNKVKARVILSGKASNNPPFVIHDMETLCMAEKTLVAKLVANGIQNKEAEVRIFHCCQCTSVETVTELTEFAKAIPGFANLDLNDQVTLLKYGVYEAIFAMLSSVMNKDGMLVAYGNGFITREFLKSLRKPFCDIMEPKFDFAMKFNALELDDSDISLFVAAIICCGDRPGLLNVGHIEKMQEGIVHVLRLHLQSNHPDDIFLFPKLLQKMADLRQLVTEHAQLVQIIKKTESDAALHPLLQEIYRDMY
Procedure, shortened: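 Cells (HepG2) are transfected with multiple reporter transcription units, exposed to chemical for 24 h, then total RNA is reverse-transcribed and amplified. Labelled products are quantified by capillary electrophoresis; induction is referenced to DMSO.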

[13] = target: human Vitamin D Receptor (VDR), VDR (gene 7421) (UniProt P11473); assay: ATG_VDR_TRANS: Attagene TRANS-FACTORIAL HepG2 Assay for human Vitamin D Receptor (VDR) (AID 2283022)
Sequence of human Vitamin D Receptor (VDR), VDR (gene 7421) (P11473 whole entry, looked up, the tested form may be a part): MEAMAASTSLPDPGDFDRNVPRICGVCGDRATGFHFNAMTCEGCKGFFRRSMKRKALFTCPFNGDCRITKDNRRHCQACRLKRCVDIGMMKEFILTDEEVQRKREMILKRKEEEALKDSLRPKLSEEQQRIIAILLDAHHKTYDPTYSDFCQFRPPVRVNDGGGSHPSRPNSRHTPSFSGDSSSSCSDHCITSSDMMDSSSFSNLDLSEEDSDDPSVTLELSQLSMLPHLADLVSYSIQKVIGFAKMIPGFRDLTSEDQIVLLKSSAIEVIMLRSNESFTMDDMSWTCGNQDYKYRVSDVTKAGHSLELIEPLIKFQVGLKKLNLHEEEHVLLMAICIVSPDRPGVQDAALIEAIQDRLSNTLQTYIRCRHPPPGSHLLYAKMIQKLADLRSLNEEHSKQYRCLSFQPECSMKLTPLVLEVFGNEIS
Procedure, shortened: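 HepG2 cells were transiently transfected with GAL4-UAS reporter units and a chimeric VDR-Gal4 construct, then dosed for 24 hours. Reporter mRNA was quantified by RT-PCR, fluorescent labeling, HpaI digestion and capillary electrophoresis; gain of signal analysed vs DMSO.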

[14] = target: Bile acid receptor (Homo sapiens) (UniProt Q96RI1); assay: ATG_IR1_CIS: Attagene CIS-FACTORIAL HepG2 Assay for human Nuclear Receptor Subfamily 1 Group H Member 4 (NR1H4), IR1 submotif (AID 2282946; active = hit-call score of the fitted dose curve at least 0.9, where 1 is the maximum; inactive = score below 0.9); details: IR1 reporter transcription, actives raise or lower the signal
Sequence of Bile acid receptor (Homo sapiens) (Q96RI1 whole entry, looked up): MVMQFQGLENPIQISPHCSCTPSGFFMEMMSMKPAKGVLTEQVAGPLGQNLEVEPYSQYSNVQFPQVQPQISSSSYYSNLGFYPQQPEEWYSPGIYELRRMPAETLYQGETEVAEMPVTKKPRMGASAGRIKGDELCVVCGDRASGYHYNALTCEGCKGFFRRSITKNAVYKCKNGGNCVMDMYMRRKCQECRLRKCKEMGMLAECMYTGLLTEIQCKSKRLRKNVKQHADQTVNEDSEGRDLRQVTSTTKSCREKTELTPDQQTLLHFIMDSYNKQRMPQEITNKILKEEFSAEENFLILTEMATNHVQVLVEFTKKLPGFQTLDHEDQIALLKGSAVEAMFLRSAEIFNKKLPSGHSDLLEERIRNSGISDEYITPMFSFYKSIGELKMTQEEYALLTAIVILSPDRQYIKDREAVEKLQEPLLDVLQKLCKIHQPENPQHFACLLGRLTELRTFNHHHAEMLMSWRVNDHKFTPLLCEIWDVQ
Procedure, shortened: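 Readout: reporter transcript levels by RT-PCR with fluorescent capillary electrophoresis, from HepG2 cells transiently transfected with multiplexed cis-regulated reporters and dosed 24 h. Gain- or loss-of-signal fitted versus DMSO negative control.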

[15] = target: human Peroxisome Proliferator-activated Receptor delta (PPARd), PPARD (gene 5467) (UniProt Q03181); assay: ATG_PPARd_TRANS: Attagene TRANS-FACTORIAL HepG2 Assay for human Peroxisome Proliferator-activated Receptor delta (PPARd) (AID 2283002)
Sequence of human Peroxisome Proliferator-activated Receptor delta (PPARd), PPARD (gene 5467) (Q03181 whole entry, looked up, the tested form may be a part): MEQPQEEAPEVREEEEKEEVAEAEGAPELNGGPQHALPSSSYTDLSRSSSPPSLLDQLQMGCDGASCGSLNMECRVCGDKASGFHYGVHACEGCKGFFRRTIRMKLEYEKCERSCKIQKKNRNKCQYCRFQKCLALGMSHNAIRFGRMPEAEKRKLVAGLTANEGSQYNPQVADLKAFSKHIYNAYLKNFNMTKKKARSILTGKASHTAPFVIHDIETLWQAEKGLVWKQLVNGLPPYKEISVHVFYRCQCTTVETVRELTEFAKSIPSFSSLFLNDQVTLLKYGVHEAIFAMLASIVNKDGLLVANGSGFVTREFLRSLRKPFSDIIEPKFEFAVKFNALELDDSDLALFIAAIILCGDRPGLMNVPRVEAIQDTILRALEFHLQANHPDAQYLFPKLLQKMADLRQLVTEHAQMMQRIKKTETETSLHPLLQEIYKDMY
Procedure, shortened: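 Multiplexed trans-activation format: HepG2 liver cells expressing exogenous NR-Gal4 chimeras and GAL4-UAS reporters were exposed for 24 h. Reporter mRNA was detected by RT-PCR with capillary electrophoresis fluorescence; activity fitted as gain of signal relative to DMSO.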

[16] = target: human RAR-related Orphan Receptor gamma (RORg), RORC (gene 6097) (UniProt P51449); assay: ATG_RORg_TRANS: Attagene TRANS-FACTORIAL HepG2 Assay for human RAR-related Orphan Receptor gamma (RORg) (AID 2283011)
Sequence of human RAR-related Orphan Receptor gamma (RORg), RORC (gene 6097) (P51449 whole entry, looked up, the tested form may be a part): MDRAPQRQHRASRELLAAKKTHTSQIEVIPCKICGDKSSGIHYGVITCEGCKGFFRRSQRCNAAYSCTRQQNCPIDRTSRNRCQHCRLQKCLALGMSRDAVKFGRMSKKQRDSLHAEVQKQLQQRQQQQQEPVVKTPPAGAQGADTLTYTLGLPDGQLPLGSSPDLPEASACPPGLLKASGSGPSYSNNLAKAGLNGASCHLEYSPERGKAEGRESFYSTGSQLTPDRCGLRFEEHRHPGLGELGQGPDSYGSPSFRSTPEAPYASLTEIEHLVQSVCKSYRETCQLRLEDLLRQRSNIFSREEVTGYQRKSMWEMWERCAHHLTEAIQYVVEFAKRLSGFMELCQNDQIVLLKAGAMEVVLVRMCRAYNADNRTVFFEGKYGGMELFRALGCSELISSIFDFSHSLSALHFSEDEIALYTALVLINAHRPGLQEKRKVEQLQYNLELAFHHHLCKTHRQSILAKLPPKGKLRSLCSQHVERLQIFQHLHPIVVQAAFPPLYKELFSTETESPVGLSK
Procedure, shortened: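 HepG2 cells transiently transfected with GAL4-UAS reporter units and chimeric RORg-Gal4 construct; after 24 h chemical exposure, reporter mRNA measured by RT-PCR with fluorescent capillary electrophoresis, gain of signal fitted against DMSO.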

[17] = target: Hepatocyte nuclear factor 4-alpha (Homo sapiens) (UniProt P41235); assay: ATG_HNF4a_TRANS: Attagene TRANS-FACTORIAL HepG2 Assay for human Hepatocyte Nuclear Factor 4 alpha (HNF4a) (AID 2282982); details: HepG2 HNF4a transactivation reporter, mRNA readout
Sequence of Hepatocyte nuclear factor 4-alpha (Homo sapiens) (P41235 whole entry, looked up, the tested form may be a part): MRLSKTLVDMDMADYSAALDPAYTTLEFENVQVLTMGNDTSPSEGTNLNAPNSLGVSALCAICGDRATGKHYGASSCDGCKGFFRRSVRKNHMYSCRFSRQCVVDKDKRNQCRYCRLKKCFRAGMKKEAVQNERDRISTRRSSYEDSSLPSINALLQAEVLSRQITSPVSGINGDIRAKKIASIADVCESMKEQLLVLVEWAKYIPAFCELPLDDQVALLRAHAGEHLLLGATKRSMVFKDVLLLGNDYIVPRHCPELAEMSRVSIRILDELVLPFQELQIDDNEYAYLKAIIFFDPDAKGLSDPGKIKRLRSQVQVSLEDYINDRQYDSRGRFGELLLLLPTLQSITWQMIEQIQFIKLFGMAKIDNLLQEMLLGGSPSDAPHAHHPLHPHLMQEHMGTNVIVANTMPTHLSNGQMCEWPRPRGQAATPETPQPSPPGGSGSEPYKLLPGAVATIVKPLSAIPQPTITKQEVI
Procedure, shortened: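 In this trans-factorial format, a chimeric HNF4a-GAL4 fusion drives a GAL4-UAS reporter in transfected HepG2 liver cells. After 24 h treatment, reporter mRNA induction is measured by RT-PCR with capillary electrophoresis, relative to DMSO.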

[18] = CCTE_Harrill_HTTr_Apoptosis_MCF7: CCTE's 6-hour Apoptosis Assessment for the High-Throughput Transcriptomics (HTTr) Platform, in MCF-7 cells cultured in DMEM + 10% fetal bovine serum, Harrill Lab (AID 2284011; active = hit-call score of the fitted dose curve at least 0.9, where 1 is the maximum; inactive = score below 0.9)
Procedure, shortened: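 MCF-7 cells in DMEM + 10% FBS exposed 6 h to chemicals over an eight-point dilution series. Caspase-3/7 activation imaged by high-content CellEvent Green staining; fitted bidirectionally versus DMSO.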

[19] = ATG_ERE_CIS: Attagene CIS-FACTORIAL HepG2 Assay for Estrogen Response Element (ERE) (AID 2282940; active = hit-call score of the fitted dose curve at least 0.9, where 1 is the maximum; inactive = score below 0.9); details: HepG2 ERE cis-reporter, Attagene RNA transcript; actives raise or lower the signal
Procedure, shortened: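 Measuring endogenous transcription factor output, the assay doses transfected HepG2 cells for 24 hours and quantifies reporter transcripts by fluorescent RT-PCR and capillary electrophoresis, with DMSO as baseline.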

[20] = target: Nuclear receptor subfamily 1 group I member 3 (Homo sapiens) (UniProt Q14994); assay: ATG_CAR_TRANS: Attagene TRANS-FACTORIAL HepG2 Assay for human Constitutive Androstane Receptor (CAR) (AID 2282969); details: HepG2 Attagene TRANS-FACTORIAL CAR reporter;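 note: activators raise reporter mRNA above DMSO so AC50 marks induction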
Sequence of Nuclear receptor subfamily 1 group I member 3 (Homo sapiens) (Q14994 whole entry, looked up, the tested form may be a part): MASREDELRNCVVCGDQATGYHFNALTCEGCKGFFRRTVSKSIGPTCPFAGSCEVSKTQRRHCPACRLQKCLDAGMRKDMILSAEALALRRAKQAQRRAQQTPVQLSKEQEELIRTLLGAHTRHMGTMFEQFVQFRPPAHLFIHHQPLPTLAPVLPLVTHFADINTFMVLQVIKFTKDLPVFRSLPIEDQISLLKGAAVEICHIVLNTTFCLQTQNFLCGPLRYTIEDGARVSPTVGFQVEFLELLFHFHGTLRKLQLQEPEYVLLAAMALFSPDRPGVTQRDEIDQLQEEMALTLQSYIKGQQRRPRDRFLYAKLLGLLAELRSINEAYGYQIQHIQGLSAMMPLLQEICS
Procedure, shortened: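 Steps: transient transfection of HepG2 with multiple GAL4-UAS reporter units; 24 h compound incubation; RNA isolation, RT-PCR, 6-FAM primer extension, HpaI digest; capillary electrophoresis. Gain-of-signal relative to DMSO negative control.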

Measured: AC50

CC1(C)[C@H](C(=O)O[C@H](C#N)c2cccc(Oc3ccccc3)c2)[C@@H]1C=C(Br)Br
active: [10] 50 µM
inactive: [1] | [2] | [3] | [4] | [5] | [6] | [7] | [8] | [9] | [10]

Nc1ccccc1
inactive: [2] | [11] | [12] | [13] | [6] | [9] | [10]

O=C(NCNC(=O)NC1C(=O)NC(=O)N1CO)NC1C(=O)NC(=O)N1CO (stereo unspecified)
active: [3] 39.8 µM
inactive: [14] | [15] | [16] | [6] | [7] | [9] | [10]

CC(=O)c1cc2c(cc1C)C(C)(C)C(C)CC2(C)C (stereo unspecified)
active: [14] 179 µM | [3] 5.85 µM
not listed: [5] | [6] | [7] | [12] | [16] | [19] | [20]
inactive: all other assays above

C=Cc1cccc(CCl)c1
not listed: [2] | [10] | [11] | [13] | [15] | [18]
inactive: all other assays above

CCc1cc(C)cc(CC)c1-c1c(OC(=O)C(C)(C)C)n2n(c1=O)CCOCC2
inactive: [19] | [14] | [1] | [2] | [17] | [15] | [16]

C=COCCCl
inactive: [19] | [14] | [1] | [2] | [12] | [16] | [3] | [18]

N#CC(c1ccccc1)c1ccccc1
active: [3] 49.1 µM
not listed: [1] | [8] | [10] | [11] | [12] | [16] | [18] | [19]
inactive: all other assays above

C[C@]12CCC(=O)C(O)=C1CC[C@@H]1[C@@H]2CC[C@]2(C)C(=O)CC[C@@H]12
active: [19] 16.8 µM
inactive: [1] | [2] | [11] | [13] | [4] | [5] | [7] | [8] | [18]

O=C1C=CC(=O)C=C1
inactive: [20] | [11] | [17] | [12] | [4] | [6] | [8] | [18]
active: [5] 72.3 µM and 76.5 µM | [6] 71.3 µM

Cc1ccc(C)c2ccccc12
inactive: [14] | [20] | [1] | [11] | [12] | [15] | [10]
active: [3] 83.3 µM

CCC[N+](=O)[O-]
not listed: [3] | [10] | [12] | [19] | [20]
inactive: all other assays above

c1cc(OCC2CO2)ccc1Cc1ccc(OCC2CO2)cc1 (stereo unspecified)
inactive: [19] | [1] | [11] | [17] | [16] | [3] | [13] | [4] | [5] | [7] | [8] | [18]
active: [14] 37.4 µM | [5] 87.4 µM | [6] 75.1 µM and 79.5 µM | [9] 65.9 µM and 82.3 µM

O=C(O)c1cc[c]([Hg][Cl])cc1
inactive: [19] | [14] | [2] | [11] | [17] | [6] | [7] | [9]
active: [15] 49.3 µM | [3] 53.8 µM

CCCCCCC1CCOC1=O (stereo unspecified)
inactive: [1] | [2] | [12] | [8] | [9]

CC1(C)CC(=O)CC(C)(C)N1[O]
not listed: [3] | [5] | [6] | [10] | [12] | [16] | [18] | [19]
inactive: all other assays above

Source: PubChem BioAssay (EPA / NIEHS)
